# Assay results taken from PubChem BioAssay.
# The source made the active and inactive calls. The rule behind the calls is not given here.
# Molecular target: Pantothenate synthetase (Mycobacterium tuberculosis (strain ATCC 25618 / H37Rv)) (UniProt P9WIL5)
# Experiment: Recombinant Mtb pantothenate synthetase (PanC) inhibitors, coupled enzyme, confirmatory (AID 375);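 note: 0% = full reaction with vehicle and 100% = no enzyme background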
# Conditions: coupled enzyme assay; at 10 µM, active compounds read high
# Pantothenate synthetase (Mycobacterium tuberculosis (strain ATCC 25618 / H37Rv)), sequence (P9WIL5 whole entry, looked up): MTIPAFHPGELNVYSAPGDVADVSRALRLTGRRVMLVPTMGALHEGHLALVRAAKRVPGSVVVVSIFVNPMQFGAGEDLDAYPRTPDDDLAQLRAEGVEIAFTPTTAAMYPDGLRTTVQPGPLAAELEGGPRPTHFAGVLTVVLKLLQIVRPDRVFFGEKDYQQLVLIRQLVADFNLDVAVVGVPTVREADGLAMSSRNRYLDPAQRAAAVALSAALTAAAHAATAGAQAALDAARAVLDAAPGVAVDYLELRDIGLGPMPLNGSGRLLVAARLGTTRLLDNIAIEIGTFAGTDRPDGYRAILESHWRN
row,Compound,inhibition
1,CCOC(=O)c1ccc(NS(=O)(=O)c2ccc3c(c2)oc(=O)n3C)cc1,0% (inactive)
2,COc1ccc(NC(=O)C2CCCN(S(=O)(=O)c3cccc4cccnc34)C2)cc1OC (stereo not drawn),0% (inactive)
3,COc1ccc(-c2nc(C)c(C(C)=O)n2O)cc1OC,0% (inactive)
4,Nc1nc(-c2ccc(Br)s2)c(Br)s1,2% (inactive)
5,COc1cccc(NC(=O)N2CCN(C(=O)C(Cc3ccc(OC)c(OC)c3)NC(C)=O)CC2)c1 (stereo not drawn),0% (inactive)
6,CCN(CC)S(=O)(=O)c1cccc(-c2nnc(SCC(N)=O)n2CCc2ccccc2)c1,0% (inactive)
7,CNC(=O)CN(c1ccc(C(C)C)cc1)S(C)(=O)=O,0% (inactive)
8,CC1CCN(C(=O)C2CCN(S(=O)(=O)c3cnc[nH]3)CC2)CC1,5% (inactive)
9,Cc1cc(C(=O)Nc2c(C)n(C)n(-c3ccccc3)c2=O)c(C)o1,0% (inactive)
10,Cc1ccc(OC(=O)NC2CCS(=O)(=O)C2)cc1C (stereo not drawn),0% (inactive)
11,Cc1nnc(NC(=O)CSc2nnc(-c3ccc(S(=O)(=O)N4CCCC4)cc3)n2C)s1,8% (inactive)
12,COc1cc(NC(=O)Cc2ccccc2OC)cc(OC)c1,0% (inactive)
13,Cc1nc2oc3c(NCc4ccccn4)ncnc3c2c2c1COC(C)(C)C2,0% (inactive)
14,CCn1c2ccccc2c2cc(NC(=O)CSc3nnc(C4CC4)n3Cc3ccco3)ccc21,1% (inactive)
15,Cc1nn(C(=O)c2cc3sccc3[nH]2)c(C)c1C,0% (inactive)
16,CC(C)(C)n1ncc2c(=O)n(CC(=O)c3ccccc3)cnc21,0% (inactive)
17,CCN(CC)c1ccc(NC(=O)CN2C(=O)CC(C)(C)S(=O)(=O)c3ccccc32)c(C)c1,0% (inactive)
18,Cc1cccc(-n2c(Cc3cc(=O)[nH]c(=O)[nH]3)nnc2SCC(=O)NCc2ccco2)c1,4% (inactive)
19,CCOC(=O)CSc1nnc(Cn2nnc(-c3ccccc3)n2)n1CC,4% (inactive)
20,O=C(CN1CCCN(S(=O)(=O)c2ccc(Br)cc2)CC1)Nc1ccc2cn[nH]c2c1,0% (inactive)
21,O=C(O)c1cc(-c2ccccc2Cl)n[nH]1,2% (inactive)
22,COc1ccc(C)cc1NCc1cccc(OC)c1OC,0% (inactive)
23,Cc1cc(C(=O)CSCCCn2c(=O)[nH]c3ccccc32)c(C)n1C,2% (inactive)
